hcDAF-12 act – H. contortus DAF-12 nuclear receptor activators, primary screen, cell-based, luminescence, HEK293, lit1-tk-luc reporter; hit rate 1.4% among 370,000; activation, % at 6.8 µM; HEK293 hcDAF-12 lit1-tk-luc reporter; 0% DMSO, 100% Δ7-dafachronic acid; AID 652067, 2013;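 active = activation above the mean of all tested compounds plus 3 SD, cut at about 5.5% in these data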;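 note: 100% = response to 3 µM Δ7-dafachronic acid high control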
DAX1 inh-1 – DAX1 (NR0B1) inhibitors, primary screen, cell-based, HEK293, Gal4-DAX1, luciferase luminescence; Nuclear receptor subfamily 0 group B member 1 (Homo sapiens), P51843; HEK293 Gal4-DAX1 luciferase reporter; inhibition, % at 6.75 µM; hit rate 0.99% among 340,000; AID 504766, 2011;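 active = inhibition above the mean over all tested compounds plus 3 SD, cut at about 4.2% in these data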;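 note: 0% = DAX1-transfected cells with DMSO and 100% = empty-vector control cells with DMSO; inhibition shows as a rise in luminescence from relieved DAX1 repression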
hgDAF-12 ag – H. glycines DAF-12 receptor agonists, primary screen, cell-based, luminescence, HEK293, GAL4 fusion, UAS-luciferase; hit rate 1.8% among 370,000; AID 687014, 2013; Nuclear hormone receptor DAF-12 (Heterodera glycines), GAL4 fusion; activation, % at 6.8 µM; HEK293 GAL4-hgDAF12 UAS-luciferase reporter, agonist luminescence; normalized to butyrate control;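 active = activation above a cutoff set at the mean of all screened compounds plus 3 SD, cut at about 10% in these data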;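 note: 0% = DMSO wells and 100% = sodium butyrate wells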
DAX1 inh-2 – DAX1 (NR0B1) inhibitors on StAR promoter, primary screen, cell-based, luminescence, SF-1 (NR5A1), full-length DAX-1. HEK293T StAR-luciferase reporter, SF-1/DAX-1 repression relief. inhibition, % at 6.8 µM. hit rate 1.1% among 370,000;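 active = inhibition above the mean over all tested compounds plus 3 SD, cut at about 3.6% in these data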;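 note: 0% = DAX-1 cells with DMSO and 100% = cells lacking DAX-1 with DMSO; higher inhibition means more luminescence from relief of DAX-1 repression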
ssDAF-12 act – S. stercoralis DAF-12 nuclear receptor activators, primary screen, cell-based, luminescence, HEK293, GRIP1 co-expression, lit1-tk-luc; activation, % at 6.8 µM; hit rate 1% among 370,000; HEK293 ssDAF-12/GRIP1 lit1-tk-luc reporter; % of 3 µM dafachronic acid response;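 active = activation above the mean over all tested compounds plus 3 SD, cut at about 0.9% in these data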;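 note: 0% = DMSO-only wells and 100% = 3 µM delta7-dafachronic acid wells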
LXRb hcDAF ctr – LXR agonists, Gal4 luciferase reporter, confirmation, counter-screen for hcDAF-12 agonist project, cell-based, luminescence, HEK293, H. contortus campaign; shares compounds with hcDAF-12 act; HEK293 Gal4-LXR tk-luc reporter, 24 h; normalized: DMSO 0%, positive control 100%; 3,400 tested, under 10 active; activation, % at 6.8 µM;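 active = mean percent activation of the reporter above a cutoff set as the average over tested compounds plus their standard deviation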
Target sequence (P55055 whole entry, looked up, the tested form may be a part): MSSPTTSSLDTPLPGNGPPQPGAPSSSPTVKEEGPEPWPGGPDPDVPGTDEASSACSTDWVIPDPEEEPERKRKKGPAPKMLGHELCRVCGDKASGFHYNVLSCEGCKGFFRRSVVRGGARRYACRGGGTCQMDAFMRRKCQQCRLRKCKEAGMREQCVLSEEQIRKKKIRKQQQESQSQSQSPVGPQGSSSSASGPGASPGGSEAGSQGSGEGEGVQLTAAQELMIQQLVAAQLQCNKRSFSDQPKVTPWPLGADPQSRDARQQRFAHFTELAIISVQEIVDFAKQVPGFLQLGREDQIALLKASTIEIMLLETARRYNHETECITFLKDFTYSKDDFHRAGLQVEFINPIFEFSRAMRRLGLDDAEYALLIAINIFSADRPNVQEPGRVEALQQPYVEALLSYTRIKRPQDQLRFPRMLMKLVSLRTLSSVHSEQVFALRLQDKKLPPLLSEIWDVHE
hcDAF12 conf – H. contortus DAF-12 receptor agonists, confirmation, cell-based, luminescence, HEK293, lit1-tk-luc, triplicate; shares compounds with hcDAF-12 act; HEK293 hcDAF-12 lit1-tk-luc reporter; % of Δ7-dafachronic acid response; AID 743032, 2013; activation, % at 6.8 µM; hit rate 61% among 3,400;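 active = mean activation across triplicate tests above the threshold derived from the earlier primary screen, cut at about 5.5% in these data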;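 note: 0% = DMSO only wells and 100% = 3 µM Δ7-dafachronic acid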
* hit, by the source's call; nt = not tested or not shown. Compounds with a hit are over-represented: about 4.1% of the library has one in this group of screens.

SMILES	hcDAF-12 act	DAX1 inh-1	hgDAF-12 ag	DAX1 inh-2	ssDAF-12 act	LXRb hcDAF ctr	hcDAF12 conf
COc1ccc2nc(C)cc(Nc3ccc(N4CCN(C)CC4)cc3)c2c1	12.5*	-0.8	4.7	0.0	0.9*	1.0	11.9*
CC(CCC(=O)Nc1nncs1)C(=O)O (centres undefined)	0.9	3.1	0.5	0.0	-0.8	nt	nt
COc1ccc(CNC(=O)Cc2c(C(=O)O)[nH]c3ccccc23)c(OC)c1	6.9*	0.9	1.1	0.3	1.9*	-0.4	1.9
O=C(Nc1ccccc1C(=O)O)c1cc(S(=O)(=O)Nc2ccccc2)ccc1Cl	2.0	1.9	-2.3	0.2	-1.4	nt	nt
Cc1ccc(O)c(-c2cc(-c3ccc(F)cc3)no2)c1	18.6*	7.7*	19.6*	2.9	4.0*	1.9	18.1*
O=C(Nc1ccc2c(c1)OCCO2)C(c1ccncc1)n1c(=O)c(-c2cc3ccccc3[nH]2)nc2ccccc21 (centres undefined)	8.8*	nt	12.1*	2.6	1.6*	1.1	15.0*
Cc1ccc(-n2ncc3c(NNC(=O)c4cccs4)ncnc32)cc1	-0.9	0.8	-0.8	-0.8	-0.8	nt	nt
O=C(NC1CCCCN(Cc2cccc(Cl)c2)C1=O)c1ccc(-c2ccccc2)cc1 (centres undefined)	-0.5	nt	3.6	-3.6	-1.9	nt	nt
CCC(=O)c1ccc(OCc2ccc(C(=O)OC)cc2)c(OC)c1	4.1	0.8	-1.2	0.1	-1.6	nt	nt
Cc1ccc(-n2nc(C)c(C(C)(O)C(F)(F)F)c2N)cc1 (centres undefined)	-0.1	1.4	0.9	0.2	-1.6	nt	nt
O=C(O)c1[nH]c2ccccc2c1C(c1cc(Br)ccc1O)c1c(C(=O)O)[nH]c2ccccc12	7.1*	0.6	0.5	-0.2	0.6	-0.4	3.0
O=c1cccc2n1Cc1cc3ccccc3nc1-2	13.6*	3.2	9.9	1.8	-0.2	1.2	9.7*
Cc1cc(N)n(-c2nc3ccccc3s2)n1	7.8*	5.2*	11.4*	3.6*	1.9*	1.2	9.6*
Fc1ccc(-c2nnn3c2nc(NCc2ccccc2)c2ccccc23)cc1	5.4	0.5	10.4	0.5	0.0	nt	nt
Cc1c(C#N)c(=O)c(-[n+]2ccccc2)c([S-])n1-c1ccc(Cl)cc1	7.3*	2.6	2.0	0.9	-1.6	-0.2	0.2
COc1ccc(OC)c(NC(=O)COC(=O)/C=C/c2ccccc2Cl)c1	7.1*	-0.8	0.8	-0.1	-1.5	-0.2	0.4
CCOC(=O)Cc1csc(NC(=O)c2cc3ccccc3o2)n1	0.9	-0.6	3.8	1.2	-1.6	nt	nt
Cc1ccc(OCCn2c(CCNC(=O)c3ccc(F)cc3F)nc3ccccc32)cc1	-0.6	nt	-1.4	nt	-0.9	nt	nt
O=C(CN1C(=O)C2C3C=CC(C4CC34)C2C1=O)Nc1cnc2ccccc2c1 (centres undefined)	7.5*	2.5	0.7	-0.3	0.0	-0.3	2.0
COc1ccc2c(c1OC)C(=O)N1c3ccccc3SC21 (centres undefined)	8.8*	1.9	11.7*	1.9	0.8	0.8	7.5*
CCOc1ccccc1N1CCN(CC(=O)Nc2cc(C)on2)CC1	1.0	-0.2	1.7	-0.7	-0.8	nt	nt
Cc1cccc(-c2cccc3nccn23)c1	-0.7	nt	1.4	-0.4	-1.1	nt	nt
COc1ccc(C2=NN(S(C)(=O)=O)C(c3ccc4nccnc4c3)C2)cc1 (centres undefined)	8.4*	0.4	6.9	1.4	0.5	0.3	3.9
